Shown are actives, neighbours in structure and some others; about 0.89% of the full set was active somewhere.
RPL19A-GFP yeast = modulators of TOR pathway RPL19A-GFP in S. cerevisiae; S. cerevisiae RPL19A-GFP strain, flow cytometry, 3 h; active compounds read low; percent response vs DMSO, % at 10 µM; actives 0.3% (n = 330,000); AID 2025;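 active = percent response vs DMSO below 50%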;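 note: median channel GFP fluorescence of the barcoded RPL19A-GFP strain; ratio of sample median GFP to plate DMSO average so 100% = DMSO; lower means less RPL19A-GFP as with rapamycin TOR inhibition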
AGP1-GFP MLPCN = yeast TOR pathway AGP1-GFP modulation; AID 2066; actives 0.02% (n = 320,000); S. cerevisiae AGP1-GFP multiplex flow cytometry, 3 h; GFP as percent of DMSO wells; GFP response vs DMSO, % at 10 µM;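 active = GFP response relative to DMSO above a set limit, near screen average plus 3 SD, cut at about 150% in these data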;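 note: median GFP channel fluorescence of the gated AGP1 strain per well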
LAP4-GFP MLPCN = yeast TOR pathway LAP4-GFP modulation | S. cerevisiae LAP4-GFP multiplex, flow cytometry GFP, 3 h; median GFP as percent of DMSO wells | GFP response vs DMSO, % at 10 µM | actives 0.34% (n = 320,000) | AID 2023;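 active = GFP response vs DMSO above a set limit, about the screen mean plus 3 SD, cut at about 150% in these data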
MEP2-GFP yeast = yeast TOR pathway MEP2-GFP modulation; actives 0.51% (n = 330,000); GFP response vs DMSO, % at 10 µM; AID 2016; S. cerevisiae MEP2-GFP strain, flow cytometry GFP, 3 h; 100% = DMSO control level;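 active = GFP response versus DMSO above a set limit, roughly screen mean plus 3 SD, cut at about 180% in these data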;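 note: median GFP fluorescence of the barcode-gated MEP2-GFP cells per well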
CIT2-GFP yeast = alters CIT2-GFP fluorescence in TOR pathway yeast screen; S. cerevisiae CIT2-GFP strain, flow cytometry, 3 h; 100 means same as DMSO wells; GFP response vs DMSO, % at 10 µM; actives 0.065% (n = 320,000);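 active = GFP response relative to DMSO above a set limit, near the screen mean plus 3 SD, cut at about 150% in these data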;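 note: ratio of well median GFP fluorescence to mean of DMSO wells on the plate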
LAP4 cherry2 = reconfirmed LAP4-GFP TOR pathway modulator in yeast. S. cerevisiae LAP4-GFP strain, flow cytometry GFP, 3 h. GFP response vs DMSO, % at 10 µM. shares compounds with LAP4-GFP MLPCN. actives 20% (n = 590). AID 2621;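 active = GFP signal as percent of the solvent control above about 150%, meaning raised reporter expression, limit read from the data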;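 note: ratio of well median GFP fluorescence to plate DMSO mean so 100% = DMSO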
MEP2 cherry2 = yeast MEP2-GFP modulation, second cherry pick; actives 10% (n = 590); shares compounds with LAP4-GFP MLPCN; GFP response vs DMSO, % at 10 µM; S. cerevisiae MEP2-GFP strain, flow cytometry GFP, 3 h; AID 2622;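 active = GFP signal above 150% of the solvent control wells, that is a rise of more than half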;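 note: median channel GFP fluorescence of all gated yeast cells per well; ratio of median GFP to plate DMSO average so 100% = DMSO level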
RPL19A GFP CP2 = second confirmation of modulators of TOR reporter RPL19A-GFP in yeast; shares compounds with LAP4-GFP MLPCN; S. cerevisiae RPL19A-GFP strain, flow cytometry GFP, 3 h; active compounds read low; 100% means same as DMSO wells; GFP response vs DMSO, % at 10 µM; actives 3% (n = 590);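 active = under 65% GFP response relative to DMSO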;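 note: median GFP channel fluorescence per well over the all cells gate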
CIT2 GFP CP2 = reconfirmed modulator of CIT2-GFP TOR reporter in yeast. shares compounds with LAP4-GFP MLPCN. S. cerevisiae CIT2-GFP strain, flow cytometry GFP, 3 h; DMSO control wells read 100%. GFP response vs DMSO, % at 10 µM. actives 8% (n = 590). AID 2624;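 active = GFP response vs DMSO above about 150%, limit read from the data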;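 note: median green fluorescence per well over all gated yeast cells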
AGP1 GFP CP2 = second confirmation of modulators of TOR reporter AGP1-GFP in yeast. shares compounds with LAP4-GFP MLPCN. S. cerevisiae AGP1-GFP strain, flow cytometry GFP, 3 h. percent response vs DMSO, % at 10 µM. 590 tested, under 10 active. AID 2643;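 active = over 150 percent of DMSO response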;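 note: median GFP channel fluorescence over all cells without mother daughter split; sample median GFP divided by mean DMSO control so 100% equals DMSO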
Yeast autofluor = yeast s288c autofluorescence artifact, counter-screen | fluorescence change (kMESF span) at 33 µM | shares compounds with LAP4-GFP MLPCN | S. cerevisiae s288c, 520 nm autofluorescence, flow cytometry, 3 h; active compounds read high; zero means same as solvent-only cells | 610 tested, under 10 active;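 active = fluorescence span over the dose series, or activity score, above about 33, limit read from the data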
TORC1 bypass = wildtype yeast growth loss with TORC1 bypass cells unaffected. shares compounds with LAP4-GFP MLPCN. S. cerevisiae BY4741 spot growth rating, 48-72 h; active compounds read low. growth rating (0-3) at 30 µM. 120 tested, under 10 active;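 active = growth rating at most 1 for wild type yeast while the TORC1 bypass strain still grows fully, rated 3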
* = called active by the depositor.

Results for FC(F)(F)c1ccccc1-n1ccnc1 ?
RPL19A-GFP yeast: 89; AGP1-GFP MLPCN: 75; LAP4-GFP MLPCN: 108; MEP2-GFP yeast: 99; CIT2-GFP yeast: 72

Results for CC(C)Oc1ccc(C(=O)/C=C2/C(=O)Nc3ccccc32)cc1 ?
RPL19A-GFP yeast: 89; AGP1-GFP MLPCN: 102; LAP4-GFP MLPCN: 161*; MEP2-GFP yeast: 90; CIT2-GFP yeast: 87; Yeast autofluor: 0.61

What do the screens show for `O=C(CN1C(=O)c2ccccc2S1(=O)=O)NCc1ccccc1Cl`?
RPL19A-GFP yeast: 95; AGP1-GFP MLPCN: 22; LAP4-GFP MLPCN: 81; MEP2-GFP yeast: 299*; CIT2-GFP yeast: 69; LAP4 cherry2: 97; MEP2 cherry2: 94; RPL19A GFP CP2: 99; CIT2 GFP CP2: 114; AGP1 GFP CP2: 96

Results for c1ccc(CNc2cnccn2)cc1 ?
RPL19A-GFP yeast: 97; AGP1-GFP MLPCN: 97; LAP4-GFP MLPCN: 98; MEP2-GFP yeast: 98; CIT2-GFP yeast: 98

What do the screens show for `CCCCC1OC23CCCCC2C(C#N)(C#N)C1(C#N)C(=N)O3` (stereo unspecified)?
RPL19A-GFP yeast: 111; AGP1-GFP MLPCN: 109; LAP4-GFP MLPCN: 112; MEP2-GFP yeast: 119; CIT2-GFP yeast: 107

Results for O=C(CN(C(=O)Cn1nnc(-c2ccc(F)cc2)n1)c1ccc(F)cc1)NC1CCCC1 ?
RPL19A-GFP yeast: 99; AGP1-GFP MLPCN: 96; LAP4-GFP MLPCN: 89; MEP2-GFP yeast: 104; CIT2-GFP yeast: 94

How did COc1ccccc1-c1cc(Nc2cc(C)[nH]n2)nc(NCc2ccccc2)n1 do in these assays?
TORC1 bypass: 3

Results for COc1ccc(C2Nc3ccc4ccccc4c3-c3c2c(=O)oc2ccccc32)cc1 (stereo unspecified) ?
RPL19A-GFP yeast: 79; AGP1-GFP MLPCN: 86; LAP4-GFP MLPCN: 87; MEP2-GFP yeast: 114; CIT2-GFP yeast: 91

How did COC(=O)c1nc(-c2ccccc2)n[nH]1 do in these assays?
RPL19A-GFP yeast: 102; AGP1-GFP MLPCN: 97; LAP4-GFP MLPCN: 100; MEP2-GFP yeast: 106; CIT2-GFP yeast: 86

What do the screens show for `O=C(Nc1ccccc1)C(Cl)C(=O)c1ccccc1` (stereo unspecified)?
RPL19A-GFP yeast: 101; AGP1-GFP MLPCN: 86; LAP4-GFP MLPCN: 130; MEP2-GFP yeast: 97; CIT2-GFP yeast: 93; LAP4 cherry2: 120; MEP2 cherry2: 114; RPL19A GFP CP2: 105; CIT2 GFP CP2: 125; AGP1 GFP CP2: 107

How did Cc1ccc(C(=O)NC(C)c2nnc(SCC(=O)NC3CCCC3)n2C)cc1 (stereo unspecified) do in these assays?
RPL19A-GFP yeast: 104; AGP1-GFP MLPCN: 88; LAP4-GFP MLPCN: 66; MEP2-GFP yeast: 97; CIT2-GFP yeast: 100

How did CC(=O)c1cccc(NC(=O)c2ccc3c(c2)CCCC3)c1 do in these assays?
RPL19A-GFP yeast: 103; AGP1-GFP MLPCN: 99; LAP4-GFP MLPCN: 101; MEP2-GFP yeast: 100; CIT2-GFP yeast: 98

Results for CC(C)c1cc(-c2cc(C(=O)NCc3ccccc3)on2)nc(NC2CCCC2)n1 ?
RPL19A-GFP yeast: 94; AGP1-GFP MLPCN: 80; LAP4-GFP MLPCN: 156*; MEP2-GFP yeast: 92; CIT2-GFP yeast: 78; LAP4 cherry2: 125; MEP2 cherry2: 119; RPL19A GFP CP2: 98; CIT2 GFP CP2: 110; AGP1 GFP CP2: 100

What do the screens show for `CCC(=O)NC(=S)NNC(=O)c1ccc(OC)cc1`?
RPL19A-GFP yeast: 99; AGP1-GFP MLPCN: 114; LAP4-GFP MLPCN: 105; MEP2-GFP yeast: 103; CIT2-GFP yeast: 104

How did CCCCOc1ccc(C(=O)NNC(=S)NC(=O)CC)cc1 do in these assays?
RPL19A-GFP yeast: 89; AGP1-GFP MLPCN: 95; LAP4-GFP MLPCN: 299*; MEP2-GFP yeast: 117; CIT2-GFP yeast: 77; LAP4 cherry2: 331*; MEP2 cherry2: 155*; RPL19A GFP CP2: 105; CIT2 GFP CP2: 167*; AGP1 GFP CP2: 108; Yeast autofluor: 1.4

How did CCOCCCNC(=O)C1CCCN(S(=O)(=O)c2cccc3nsnc23)C1 (stereo unspecified) do in these assays?
RPL19A-GFP yeast: 72; AGP1-GFP MLPCN: 100; LAP4-GFP MLPCN: 234*; MEP2-GFP yeast: 86; CIT2-GFP yeast: 68; LAP4 cherry2: 97; MEP2 cherry2: 105; RPL19A GFP CP2: 100; CIT2 GFP CP2: 101; AGP1 GFP CP2: 101

Results for COc1cccc(N(CC(=O)NC2CCCCC2)C(=O)CCCC(=O)Nc2ccccn2)c1 ?
RPL19A-GFP yeast: 88; AGP1-GFP MLPCN: 81; LAP4-GFP MLPCN: 79; MEP2-GFP yeast: 73; CIT2-GFP yeast: 94

Results for O=S(=O)(/N=C(/Sc1ccccc1)c1ccccc1)c1ccccc1 ?
RPL19A-GFP yeast: 94; AGP1-GFP MLPCN: 83; LAP4-GFP MLPCN: 190*; MEP2-GFP yeast: 90; CIT2-GFP yeast: 62; Yeast autofluor: 0.1

How did COc1cccc(-n2nnnc2SCC(=O)Nc2ccccc2OC)c1 do in these assays?
RPL19A-GFP yeast: 98; AGP1-GFP MLPCN: 98; LAP4-GFP MLPCN: 97; MEP2-GFP yeast: 97; CIT2-GFP yeast: 100

Screening results as filed in PubChem.
